Consider 40 sequences from the supplement of paper PMC6555819.

The test relates to VDR:RXRa (NR concentration 270 nM, RXRa partner concentration 90 nM). Description: PBM binding z-score (relative to random genomic background probes); higher = stronger binding; sequences stand for … in GC…GCGATTGACAGCGTAGAATGAAGG
As to the method: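 Protein-binding microarray (Agilent 4x180K custom design, double-stranded 60-nt probes: 5' GC cap, 34-nt variable region, 24-nt constant primer region; full probe sequence given). Purified or IVT nuclear receptor:RXRα heterodimers (3:1 NR:RXRα, mostly 270:90 nM) or homodimers were incubated for 1 h in PBS with 2% milk and no ligand, then detected with Alexa488 antibodies. Fluorescence from o1-orientation probes (~5 replicates averaged) was converted to z-scores against 500 random hg19 background probes. Variable regions are seed direct-repeat (DR0–DR5) sites, all their single-nucleotide variants and half-site ablations.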
In turn, CCTAGCGGGCCAGGGTCACTCAAGCATTTCGCTT displayed a PBM binding z-score of 2.36.

Sequence CGTCAAAGTTCAAGGTAAGGTAACAGAAAGCAGC showed a PBM binding z-score of 3.7.

Regarding GGAACGAAGGCATTCGAGTTGATAGCATGGCGAT, the PBM binding z-score is -0.337.

CAAACTAGGTCAAAGGTCAAAGTCGAGCCAACCA: the PBM binding z-score stood at 6.72.

For the sequence ACTAGTAGTTGACTTAGGGCAACCGATACGACGC, the PBM binding z-score stood at 0.0405.

The sequence ACTATTAGGTGACTTAGGGCAACCGATACGACGC gave a PBM binding z-score of 0.474.

As for CTAACTAGGTCAAGGACAGTGAATCTCCGCACGC, the PBM binding z-score came out at 1.3.

In turn, CAGCCTAGGTCAGGGCCCGTATAGGAGGAACGTT gave a PBM binding z-score of 0.0568.

CGTCAAAGTTCCACTAAGGTAACGTAAAGCACGC displayed a PBM binding z-score of 0.211.

In the case of CTACCAAGGTGAACAAGGTCGTTGAGTACTATTC, the PBM binding z-score is 6.19.

For TCTCGGAGGACACGAAGGTCAGAGATTTCCAGAG, the PBM binding z-score is 2.26.

As to TGAATGAGGTTAAAGAGCAGGGAACGTGGCGTCG, the PBM binding z-score amounted to 1.4.

In turn, ACCAGCAGGCCAAGTTTGGGTCACTCAAACAAAG registered a PBM binding z-score of 0.61.

Sequence ACAGACGGGTGATGAAGGTAACTCAGGCTATCAT registered a PBM binding z-score of 0.177.

Regarding ATCTCTAGGTCACAAGTTCAGTGAAAGAGAGGAC, the PBM binding z-score turned out to be 4.26.

In the case of CGTCCAAGGTCAAAGTTCAGTGAAGAGATGACGG, the PBM binding z-score was determined as 5.84.

GCATATAGGTAATACAAGGTAAAAGTCCGATTGT displayed a PBM binding z-score of 0.085.

With TGAATGAGGTTATAAGATCGGGGAACGTTGCAAA, the PBM binding z-score came to 0.904.

Turning to CAAACTAGGTCAAGGTCAAACTCGGTTTGTGCCA, the PBM binding z-score turned out to be 5.49.

In the case of GCTAGTTGGTCAGTTAAAGGTCACACACCGGTCG, the PBM binding z-score came to 3.95.

TCTCGGAGGACACGAAGGTCAGAGCATTCCAGAG registered a PBM binding z-score of 2.31.

In turn, CGTCCAAGGTAAGCAGGTCAGTGAAAGCGACGTG registered a PBM binding z-score of 0.00518.

Turning to TATCCTAGGTCATTGGGCCAGTATAGTACGCATC, the PBM binding z-score worked out at 3.04.

TCTAGCAGGCCAGAGGTTCACTCAAGAGGTACGG gave a PBM binding z-score of 0.704.

In the case of TCTAGCAGGCCAGAGGGTCCCTCAAGAGGTACGG, the PBM binding z-score is -0.431.

Sequence GCTTGTAGATCAAGGATAAGAAAGACTAAGCTAA had a PBM binding z-score of -0.525.

As for CAAACTAGCTCAAGGTCAAAGTCGGTTTGTGCCA, the PBM binding z-score worked out at 4.51.

With ATGTCTAGGTAACAAGTTCAGTGAAAGAGAGGAC, the PBM binding z-score was 2.14.

Take TCTCGGCGGACACGAAAGGTCAGAGCTCGACATC: the PBM binding z-score was found to be 2.19.

Regarding ATCGAAAGGTCGACGAGCTGAGTATACACCGTTT, the PBM binding z-score came to 2.15.

On to AGTCAAAGTCCAGGACGAGGTAACGTAAAGCACG, for which the PBM binding z-score was -0.202.

For the sequence TCTTGTCGATCAATAGAGGTTAAGAAAGTGCGCT, the PBM binding z-score is 1.86.

Regarding TCGAGTAGGTTCCCAATGGGGCATTCAGCTTTCT, the PBM binding z-score was -0.37.

In turn, GCTTACGGGTCAAAGGTAATAGCATGAATAGAAT returned a PBM binding z-score of 4.12.

TCATATAGGTAAATGATAGGTGAAAGTCCGATCT displayed a PBM binding z-score of 1.15.

As for ATCGAAAGGTCGTGAGGAGAGTATACAGAAAGGC, the PBM binding z-score is 3.11.

As for CCTCGGAGGACAACAGGCGGTCAGAGCTGCCAGA, the PBM binding z-score is -0.555.

ATCTCTAGGTAGAGTTCAGTGAAAGATCGATAGA: the PBM binding z-score turned out to be 2.38.

In turn, TAGCCTAGGTCAGATCGGGCCAGTTTACGCTATA came in with a PBM binding z-score of 0.663.

As to CATACAGGGTCAGATAGGCCAGAGTAGGGACGGC, the PBM binding z-score turned out to be 3.2.
